From PubChem
Rows were chosen to be rich in hits. Some 4.1% of all compounds tested hit in one or more screens of this group.
ssDAF12 agonist: S. stercoralis DAF-12 nuclear receptor activators, primary screen, cell-based, luminescence, HEK293, GRIP1 co-expression, lit1-tk-luc | HEK293 ssDAF-12/GRIP1 lit1-tk-luc reporter; % of 3 µM dafachronic acid response | 370,000 compounds, 1% hits | activation, % at 6.8 µM | Nuclear hormone receptor DAF-12 (Strongyloides stercoralis);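 active means activation above the mean over all tested compounds plus 3 SD, cut at about 0.9% in these data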
hgDAF12 agonist: H. glycines DAF-12 receptor agonists, primary screen, cell-based, luminescence, HEK293, GAL4 fusion, UAS-luciferase; Nuclear hormone receptor DAF-12 (Heterodera glycines), GAL4 fusion; HEK293 GAL4-hgDAF12 UAS-luciferase reporter, agonist luminescence; normalized to butyrate control; activation, % at 6.8 µM; 370,000 compounds, 1.8% hits; AID 687014, 2013;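 active means activation above a cutoff set at the mean of all screened compounds plus 3 SD, cut at about 10% in these data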
DAX1 inh-1: DAX1 (NR0B1) inhibitors, primary screen, cell-based, HEK293, Gal4-DAX1, luciferase luminescence; Nuclear receptor subfamily 0 group B member 1 (Homo sapiens), P51843; 340,000 compounds, 0.99% hits; inhibition, % at 6.75 µM; HEK293 Gal4-DAX1 luciferase reporter;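 active means inhibition above the mean over all tested compounds plus 3 SD, cut at about 4.2% in these data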;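 further: inhibition shows as a rise in luminescence from relieved DAX1 repression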
Target sequence (P51843 207-470 limits assumed): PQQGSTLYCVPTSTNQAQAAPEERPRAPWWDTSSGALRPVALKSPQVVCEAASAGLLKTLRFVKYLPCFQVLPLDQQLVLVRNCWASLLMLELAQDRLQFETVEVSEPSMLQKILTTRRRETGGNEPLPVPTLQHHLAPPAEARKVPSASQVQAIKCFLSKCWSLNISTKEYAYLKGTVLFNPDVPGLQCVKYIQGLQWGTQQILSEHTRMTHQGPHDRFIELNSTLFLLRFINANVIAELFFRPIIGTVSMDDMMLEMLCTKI
hcDAF12 agonist: H. contortus DAF-12 nuclear receptor activators, primary screen, cell-based, luminescence, HEK293, lit1-tk-luc reporter; 370,000 compounds, 1.4% hits; HEK293 hcDAF-12 lit1-tk-luc reporter; 0% DMSO, 100% Δ7-dafachronic acid; activation, % at 6.8 µM;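 active means activation above the mean of all tested compounds plus 3 SD, cut at about 5.5% in these data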
DAX1 inh-2: DAX1 (NR0B1) inhibitors on StAR promoter, primary screen, cell-based, luminescence, SF-1 (NR5A1), full-length DAX-1; HEK293T StAR-luciferase reporter, SF-1/DAX-1 repression relief; AID 652010, 2013; inhibition, % at 6.8 µM; 370,000 compounds, 1.1% hits;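 active means inhibition above the mean over all tested compounds plus 3 SD, cut at about 3.6% in these data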;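 further: higher inhibition means more luminescence from relief of DAX-1 repression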
Each line names hits and unclear results; the compound was inactive in the other large screens.

CC(=O)Nc1ccccc1C(=O)C(=O)Nc1ccc(C)c(C)c1	hgDAF12 agonist 11
COc1cccc(NC(=O)CN(C)C(=O)c2cc(S(=O)(=O)N3CCCCC3)ccc2Cl)c1	DAX1 inh-2 4.2
Clc1ccc(-c2cnc3ccccc3n2)cc1	none
CC(C)N1CCc2c(sc(NC(=S)NC(=O)c3ccccc3)c2C#N)C1	hcDAF12 agonist 8.3
Cc1cc(C)n(-c2nc3ccccc3[nH]c2=O)n1	DAX1 inh-1 4.3
CCN1Cc2c(/C=C/c3ccccc3)nc3ccc(OC)cc3c2N(c2cccc(Cl)c2)C1	hcDAF12 agonist 5.7
CN(CC(O)COCc1cccs1)C1CCCCC1 (centres undefined)	hgDAF12 agonist 12
COc1ccc(OC)c(CN2C(=O)COc3ccccc3C2c2nnnn2C2CCCC2)c1 (centres undefined)	none (no result: DAX1 inh-1)
Cn1c(SCc2ccc(C#N)cc2Cl)nc2ccccc21	hgDAF12 agonist 12, DAX1 inh-1 4.3
O=C(C1CC1)C1(C(=O)N2CCOCC2)CC(c2ccccn2)=NO1 (centres undefined)	none (no result: DAX1 inh-1)
C=CCn1nc2ccccc2c1OCCO	hcDAF12 agonist 6.0
CN(C)c1ccc(NC(=O)CCCc2ccccc2)cc1	hgDAF12 agonist 12
CN(C)N1C(N)=C(C#N)C(c2ccccc2)C2=C1CC(C)(C)CC2=O (centres undefined)	none
CCOc1ccccc1CN1CCN(CC2CC2)CC1CCO (centres undefined)	none
CCOC(=O)/C(C#N)=C/Nc1ccccc1OC(F)(F)F	ssDAF12 agonist 1.5 (no result: DAX1 inh-1)
CCC(CO)Nc1ncnc2c1cnn2-c1ccc(Cl)cc1 (centres undefined)	DAX1 inh-2 4.0
COc1cccc(NC(=O)COC(=O)Cc2ccc(Cl)cc2)c1	none
COc1ccc(/C=N/NC(=O)c2ccoc2C)cc1COc1ccc(Cl)cc1	ssDAF12 agonist 1.3
CC(COc1cccc(C(F)(F)F)c1)CN1CCC(C(O)(c2ccccc2)c2ccccc2)CC1 (centres undefined)	none (no result: DAX1 inh-1)
CCCC(=O)Nc1ccc2oc(-c3ccc(OC)c(Br)c3)nc2c1	none
Cc1csc(N/N=C/c2ccccn2)n1	ssDAF12 agonist 1.3, hcDAF12 agonist 6.2
COC(=O)[C@H]1[C@@H](O)[C@@]2(O)c3c(OC)cc(OC)cc3O[C@@]2(c2ccc(OC)cc2)[C@@H]1c1ccc(F)cc1	none (no result: DAX1 inh-1)
O=C(CCc1ccccc1)NNC(=O)c1ccccc1C(=O)O	none
Cc1ccc(S(=O)(=O)N2CCC(=O)N(C(COCc3ccc(Cl)cc3Cl)Cc3ccccc3)CC2)cc1 (centres undefined)	DAX1 inh-1 5.3
Cc1ccc(CN2CCCCC(NC(=O)c3ccccc3)C2=O)cc1 (centres undefined)	none (no result: DAX1 inh-1)
OCCCNCc1ccc(N(c2ccccc2)c2ccccc2)cc1	DAX1 inh-1 5.9
O=C(CCl)Nc1ccc(C(=O)NCC2COc3ccccc3O2)cc1 (centres undefined)	none (no result: DAX1 inh-1)
COC(=O)c1cc(S(=O)(=O)NCc2ccccc2OC)cn1C	none
COc1cc(OC)c(-c2nc3ccccc3s2)cc1OC	none
Fc1ccc(Cn2ccc3ccc(-c4ccc5ccn(Cc6ccc(F)cc6)c5c4)cc32)cc1	none (no result: DAX1 inh-1)
C/C(=N\NC(=O)c1cccc(C)c1)c1cccc(NC(=O)c2ccco2)c1	none
Cc1c(C(=O)O)oc2c(F)cccc12	none (no result: DAX1 inh-1)
Cc1ccc(Cc2nc(-c3ccccn3)no2)cc1	hgDAF12 agonist 12.8
CC(=O)c1sc(N/N=C/c2cccc([N+](=O)[O-])c2)nc1C	none
O=C1C(C=NCc2cccnc2)=C(O)c2ccccc21	hgDAF12 agonist 12
Clc1ccc(CSc2nnc(-c3ccccn3)n2Cc2cccs2)cc1Cl	DAX1 inh-2 4.2 (no result: DAX1 inh-1)
C#CCn1c(C)cc(C)c(S(=O)(=O)c2ccccc2)c1=O	hgDAF12 agonist 11.1
C[N+](C)(C)CCNC(=O)c1ccccc1	DAX1 inh-2 4.1 (no result: DAX1 inh-1)
COc1cccc(/C=C2\SC(=S)N(CC3CCCO3)C2=O)c1 (centres undefined)	hgDAF12 agonist 13
C#CCNC(=O)C[C@H]1C[C@@]2(C(=O)OC)C(=C[C@H](C3CCCC3)O[C@@H]2C)N(Cc2ccccc2)C1=O	none (no result: DAX1 inh-1)
COc1cccc(NC(=O)Nc2nc3ncccn3c2-c2ccc(F)c(F)c2)c1	none (no result: DAX1 inh-1)
COc1ccc(OC)c(C(=O)Nc2ccc3[nH]ccc3c2)c1	hgDAF12 agonist 12
CC(C)C[C@H]1CNC(=O)C(=O)N1CC1CCN(CC2CCC(C(C)(C)C)CC2)CC1 (some centres undefined)	DAX1 inh-2 4.1
CC(=O)Nc1cccc(C(C)C2=CCCCC2)c1 (centres undefined)	none (no result: DAX1 inh-1)
CCN(CC)Cc1c(NC(=O)c2ccccc2)sc(C)c1C	hgDAF12 agonist 11
COc1ccccc1C(CNC(=O)c1cccc(S(=O)(=O)NCc2ccccc2)c1)N(C)C (centres undefined)	DAX1 inh-1 4.8
CC(C)(C)c1ccc(/C=N/Nc2ccc(C(=O)O)cc2)cc1	none
CC1(C)CC(NCCC(c2ccccc2)c2ccco2)CCO1 (centres undefined)	DAX1 inh-1 8.2
CCOc1ccc(S(=O)(=O)Nc2cccc(C(=O)NCC(c3ccccc3)N(C)C)c2)cc1 (centres undefined)	DAX1 inh-2 3.6
COc1ccc(N(C)C(=O)Cc2c(C(=O)O)[nH]c3ccccc23)cc1	none
O=c1c(O)c(-c2ccc(O)c(O)c2)oc2cc(O)cc(O)c12	hgDAF12 agonist 11.8
O=C(NCc1cccnc1)c1nn2cccnc2c1Cl	DAX1 inh-1 5.0
CC(=O)Nc1cccc(-c2cc(C)c3cc4c(cc3n2)OCO4)c1	hcDAF12 agonist 5.6
CNC12CCc3cc(OC)c(OC)c(c31)-c1cc3c(cc1C2)OCO3 (centres undefined)	none (no result: DAX1 inh-1)
O=C1NC(=O)C2(CCCc3ccc(N(CCO)CCO)cc32)N1 (centres undefined)	none (no result: DAX1 inh-1)
O=C(Nc1nnc(C(F)(F)F)s1)c1cccnc1	hcDAF12 agonist 5.6
COc1cccc(C(=O)NCC(=O)OCC(=O)NC2CCCCC2)c1	ssDAF12 agonist 1.3
Clc1cccc(Cl)c1C[n+]1cccc2ccccc21	none
